This is a sample that favours compounds with a hit; in the whole collection about 2.5% have one here.
WRN inhibitor – inhibitors of human WRN helicase | Q14191 | Potency, µM (highest dose often 114 µM), hits mostly inhibitors | 360,000 tested, 0.46% active | WRN helicase unwinding, fluorescent forked duplex, kinetic; also: nearly all actives have a fitted effect of over 55% in size
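Kinetic red-fluorescence monitoring (525/598 nm) tracks WRN helicase activity after 100 nM fluorophore-quencher forked duplex and 2 mM ATP are added to 20 nM enzyme pretreated 15 min at room temperature with compound.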
Pol kappa inh – DNA polymerase kappa (human) inhibition; Potency, µM (doses to about 107 µM), usual class: inhibitors; Q9UBT6; AID 588579; 400,000 tested, 0.53% active; purified Pol kappa, fluorescent DNA synthesis assay, 10 min
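10 nM Pol kappa preincubated 15 min at room temperature with compounds, then reaction started with substrate at 50 nM final. Fluorescence read kinetically at 0 and 10 min; buffer-only wells served as negative control.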
POLI inh – DNA polymerase iota (human) inhibition; Pol iota fluorescent replication assay, 10 min; Potency, µM (titrated, usually from 115 µM), actives largely listed as inhibitors; 390,000 tested, 1% active; AID 588590
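Fluorescent replication assay read twice, at 0 min and 10 min after adding 50 nM (final) substrate. Enzyme (10 nM) and compounds were first incubated 15 min at room temperature; enzyme-free buffer wells were negative controls.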
Pol eta inh – blocks human DNA polymerase eta activity | Q9Y253 | recombinant Pol eta, fluorescent DNA replication assay | Potency, µM (series often up to 114 µM), most hits filed as inhibitors | 390,000 tested, 1.2% active | AID 588591
Target sequence (Q9Y253 whole entry, looked up): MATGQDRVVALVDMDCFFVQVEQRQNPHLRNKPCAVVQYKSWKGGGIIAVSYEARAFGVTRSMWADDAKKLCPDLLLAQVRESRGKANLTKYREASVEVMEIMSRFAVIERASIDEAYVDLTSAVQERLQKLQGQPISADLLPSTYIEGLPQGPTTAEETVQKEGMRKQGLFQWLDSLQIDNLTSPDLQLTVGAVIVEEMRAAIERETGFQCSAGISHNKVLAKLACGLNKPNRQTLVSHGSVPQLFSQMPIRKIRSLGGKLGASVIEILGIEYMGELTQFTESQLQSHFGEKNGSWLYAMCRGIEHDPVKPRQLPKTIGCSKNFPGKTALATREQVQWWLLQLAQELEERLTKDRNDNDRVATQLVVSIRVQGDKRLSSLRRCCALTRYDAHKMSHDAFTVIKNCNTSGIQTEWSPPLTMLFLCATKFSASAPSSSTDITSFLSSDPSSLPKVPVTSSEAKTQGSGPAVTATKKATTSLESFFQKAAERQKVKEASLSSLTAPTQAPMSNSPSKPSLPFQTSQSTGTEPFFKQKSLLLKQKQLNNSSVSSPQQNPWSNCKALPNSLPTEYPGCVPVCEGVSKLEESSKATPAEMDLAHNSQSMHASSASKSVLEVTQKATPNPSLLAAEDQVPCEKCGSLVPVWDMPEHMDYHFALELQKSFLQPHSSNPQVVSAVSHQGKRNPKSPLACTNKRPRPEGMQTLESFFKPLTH
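Fluorescent replication assay: 50 nM final substrate added after a 15 min room-temperature compound preincubation with 10 nM enzyme. Signal taken at 0 min and again at 10 min.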
L3MBTL1 inh – L3MBTL1 (human) inhibition. Q9Y468. AlphaScreen L3MBTL1–H3K9me1 peptide binding. Potency, µM (doses to about 57.1 µM), hits mostly inhibitors. 230,000 tested, 0.66% active; also: nearly all actives have a fitted effect of over 60% in size
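AlphaScreen assay: L3MBTL1 (50 nM final) was preincubated 30 min at room temperature with biotinylated H3(1-15)K9me1 peptide (75 nM final), then 30 min with library compounds; streptavidin donor and nickel chelate acceptor beads (10 ug/mL final) added, 30 min dark.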
POLB inh – inhibitors of human DNA polymerase beta. Pol beta primer extension/strand displacement, fluorescence kinetic. Potency, µM (top dose mostly 114 µM), most hits filed as inhibitors. 340,000 tested, 1.3% active
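Kinetic readout of DNA synthesis with strand displacement by Pol beta. Compound and 10 nM enzyme sit 15 min at room temperature; 50 nM substrate starts the reaction, read immediately and at 10 min.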
Hits are given with their value; n = inactive; u = inconclusive; x = no result shown; [ ] = remark or other dose. Calls follow the shape of the dose curve; as a rule, active = well fitted curve in the direction sought with a large enough effect; inconclusive = small, poorly fitted or top-dose-only effect, or another doubt; inactive = no such curve, though single readings can be large; an effect the other way counts as inactive or inconclusive.

SMILES	WRN inhibitor	Pol kappa inh	POLI inh	Pol eta inh	L3MBTL1 inh	POLB inh
Cc1ccc(/C=N/Nc2nncn2N)cc1	n[11.6 µM]	n	0.891µM	n	x	n
OCCNC(=S)Nc1ccc2nsnc2c1	n	n	20µM	n	x	n
Fc1ccc(CSc2nc3ccccc3[nH]2)cc1	n	n	71µM	n	x	n
Cc1nc2scc(-c3ccc(C(C)(C)C)cc3)c2c(=O)n1N	n	n	u	89µM	n	n
O=C(Cc1cccc2ccccc12)Nc1cccnc1	n	n	n	n	x	n
COc1ccccc1-c1nnc2sc(-c3ccc(N(C)C)cc3)nn12	n	n	n	n	n	n
CC(=O)N1CCc2c(sc3nc(SCC(C)C)n(-c4ccc(C)c(Cl)c4)c(=O)c23)C1	x	n	u	u	x	n
COCC(=O)N1CCC[C@@]2(CCN(C(=O)Nc3ccc(OC)cc3)C2)C1	x	n	x	x	x	x
O=C(O)c1ccc(-c2nc(-c3ccccc3)c(-c3ccccc3)[nH]2)cc1	40µM	n	n	n	n	n
C[C@H](CO)N1C[C@H](C)[C@@H](CN(C)Cc2cccnc2)Oc2ncc(-c3cccc(C#N)c3)cc2C1=O	n	x	x	n	x	x
C#CCOCCOCCOCCNc1nc(N2CCN(C(=O)[C@H](CCC(=O)O)n3cc(C(N)[C@H](C)CC)nn3)CC2)nc(N2CCN(C(=O)[C@H](CCC(=O)O)n3cc(C(N)[C@H](C)CC)nn3)CC2)n1 (stereo partly drawn)	n	n	u	25µM	n	n
COc1ccccc1NCC(=O)c1ccc(Cl)cc1	n	n	n	u	x	89.1µM
O=C(Cn1cnc2c(oc3ccccc32)c1=O)NCc1ccco1	n	n	u	n	n	n
CCC(=Nc1ccc(N)cc1)C1=C(O)C(C(=O)OC)C(C)(C)CC1=O (stereo not drawn)	n	u	u	n	28.2µM	n
Cc1cc(C)c2c(c1)C1C=CCC1C(c1ccc(S(=O)(=O)N3CCOCC3)cc1)N2 (stereo not drawn)	n	n	n	n	n	n
CN(C)c1ccc(C=C2c3ccccc3-c3ccccc32)cc1	x	n	n	x	x	x
Cc1cc(C(=O)COC(=O)c2ccc(O)cc2)c(C)n1CC1CCCO1 (stereo not drawn)	n[11.6 µM]	u	89µM	n	n	n
CCCOC(=O)c1cc(-c2ccc(/C=C3/C(=O)N(C)C(=O)C(C#N)=C3C)o2)ccc1Cl	n[11.6 µM]	n	u	25.1µM	x	x
C#CCOCCOCCOCCNc1nc(N2CCN(C(=O)[C@H](Cc3ccc(O)cc3)n3cc([C@@H](N)C(C)CC)nn3)CC2)nc(N2CCN(C(=O)[C@H](Cc3cc4ccccc4[nH]3)n3cc([C@@H](N)CC(C)C)nn3)CC2)n1 (stereo partly drawn)	n	n	79µM	n	n	28µM
Cc1ccc(-c2[nH]c3cc(C(=O)NCCCn4ccnc4)ccc3c(=O)c2O)cc1	n	n	79.4µM	n	x	n
CC(/C=N/n1c(-c2ccco2)n[nH]c1=S)=C\c1ccco1	n	n	u	u	n	28.2µM
CC(=O)Nc1cc(OC(C)=O)c2nonc2c1OC(C)=O	n	n	0.794µM	50.1µM	2.51µM	n
O=C1COc2ccc(C(=O)COC(=O)/C=C/c3ccco3)cc2N1	n	u	45µM	u	u	x
O=C(CSc1ccc(Br)c2cccc(Cl)c12)Nc1ccc(S(=O)(=O)Nc2nccs2)cc1	35.5µM	u	u	44.7µM	n	50.1µM
CCC1=NN2C(=N)/C(=C\c3cccn3-c3ccc(C)cc3C)C(=O)N=C2S1	n	n	u	50.1µM	n	39.8µM
SMILES	WRN inhibitor	Pol kappa inh	POLI inh	Pol eta inh	L3MBTL1 inh	POLB inh
COc1ccc(C(=O)COC(=O)c2ccc3c(c2)OCO3)c(OC)c1	n	u	79µM	u	n	x
CCC1=NN2C(=N)/C(=C\c3cccn3-c3c(C)cccc3C)C(=O)N=C2S1	n	n	n	n	n	n
CCC1CCCCN1S(=O)(=O)c1ccc2[nH]c(=O)ccc2c1 (stereo not drawn)	n[11.6 µM]	n	u	50µM	n	35µM
CCN1/C(=C/C=C/C=C/C=C/c2sc3ccccc3[n+]2CC)Sc2ccccc21	n	n	u	n	x	n
COC(=O)C(C)Sc1n[nH]c(=S)s1 (stereo not drawn)	n	n	n	n	x	n
COc1ccc(/C=C2\C(=N)N3N=C(CC(=O)N4CCOCC4)SC3=NC2=O)cc1	n	n	u	n	x	n
Cc1ccc(NC(=O)CCS(=O)(=O)c2ccc(Br)s2)cc1	n	n	n	n	x	n
Cc1ccc(S(=O)(=O)CCC(=O)Nc2sccc2C#N)cc1	n	n	n	n	n	x
COC(=O)c1c(/N=C/N(C)C)sc2c1CCN(c1ncc(C(F)(F)F)cc1Cl)C2	n	n	n	n	n	n
